Compound activity: PubChem BioAssay, National Center for Advancing Translational Sciences (NCATS)
The full list was thinned out, with hits kept by preference.
HT1080 IDH1KD tx: qHTS for induction of synthetic lethality in tumor cells producing 2HG: qHTS for the HT-1080-IDH1KD cell line; HT-1080 IDH1 knockdown viability, ATP luminescence, 48 h; hit rate 2% among 360,000; AID 686971, 2013; Potency, µM (titrated, usually from 46.1 µM), actives largely listed as cytotoxic
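Luminescent ATP read-out (CellTiter-Glo, 10 min at room temperature) after 48 h compound exposure at 37 °C gave viability of IDH1-knockdown HT-1080 cells. Activity was normalised to DMSO and cell-free wells, then fitted as concentration-response curves.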
12-LOX inh: Primary qHTS assay for inhibitors of human arachidonate 12S-lipoxygenase (ALOX12): Round 2 | Potency, µM (top dose mostly 108 µM), most hits filed as inhibitors | purified 12hLO, xylenol orange hydroperoxide absorbance | hit rate 1.1% among 580,000
Target sequence (P18054 whole entry, looked up): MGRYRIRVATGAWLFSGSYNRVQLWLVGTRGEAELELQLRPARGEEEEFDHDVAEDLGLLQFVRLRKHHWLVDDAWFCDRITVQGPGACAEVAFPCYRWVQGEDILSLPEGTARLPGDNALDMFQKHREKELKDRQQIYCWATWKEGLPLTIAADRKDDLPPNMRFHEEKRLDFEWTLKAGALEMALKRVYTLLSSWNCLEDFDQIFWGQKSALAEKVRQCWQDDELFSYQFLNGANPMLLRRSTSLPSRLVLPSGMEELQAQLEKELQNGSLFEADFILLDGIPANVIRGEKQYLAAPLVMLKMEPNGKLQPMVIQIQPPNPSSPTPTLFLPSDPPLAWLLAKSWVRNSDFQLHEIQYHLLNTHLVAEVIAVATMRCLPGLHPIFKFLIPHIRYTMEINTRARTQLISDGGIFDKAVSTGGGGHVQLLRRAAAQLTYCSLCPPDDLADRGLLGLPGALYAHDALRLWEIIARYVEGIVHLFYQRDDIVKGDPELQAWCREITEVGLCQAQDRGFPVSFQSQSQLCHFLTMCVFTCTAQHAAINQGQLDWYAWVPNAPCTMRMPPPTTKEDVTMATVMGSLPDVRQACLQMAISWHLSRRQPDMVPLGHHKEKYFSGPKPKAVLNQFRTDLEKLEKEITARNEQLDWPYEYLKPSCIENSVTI
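Purified human 12hLO at 150 nM in 25 mM Hepes, 0.01% Triton X-100, pH 7.0, preincubated 15 min at room temperature with compound. Reaction started with 40 uM arachidonic acid, 30 min at room temperature. Hydroperoxide measured by Fe-xylenol orange, 573/405 nm absorbance ratio.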
HT1080-NT tox: qHTS for induction of synthetic lethality in tumor cells producing 2HG: qHTS for the HT-1080-NT fibrosarcoma cell line; HT-1080-NT fibrosarcoma viability, CellTiter-Glo ATP luminescence, 48 h; Potency, µM (series often up to 46.1 µM), hits mostly cytotoxic; hit rate 1.6% among 360,000;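 further: NT is the 2HG producing partner of a matched IDH1 knockdown line; nearly all actives have a fitted effect of over 55% in size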
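Read-out is CellTiter-Glo luminescence after 10 minutes at room temperature, following 48 hours' compound treatment of HT-1080-NT cells (750 cells/well, RPMI, 5% FBS, 37 degrees C).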
IL1B secr inh: qHTS for Inhibitors of Inflammasome Signaling: IL-1-beta AlphaLISA Primary Screen; hit rate 4.7% among 360,000; THP-1 LPS/ATP IL-1B secretion, AlphaLISA, 16 h; hits give low values; activity change, % at 57.5 µM; in the data active means activity change below about -50%; inconclusive means mostly about -30% to -49%
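Secreted IL-1B measured by AlphaLISA bead assay after 16 h compound exposure of THP-1 cells; compounds (final up to 57.5 uM) added 1 h before LPS (250 ng/mL) and ATP (1.25 mM) stimulation; lower signal means less secretion.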
TDP1 cell CPT: qHTS for Inhibitors of human tyrosyl-DNA phosphodiesterase 1 (TDP1): qHTS in cells in presence of CPT | chicken DT40 Tdp1-/-;hTDP1 cells + 20 nM CPT, ATP luminescence, 48 h | Potency, µM (doses to about 46.2 µM), actives largely listed as inhibitors | hit rate 12% among 420,000; further: nearly all actives have a fitted effect of over 55% in size
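Cell growth measured by CellTiter-Glo luminescence after a minimum 48 h, 37 C compound exposure with 20 nM CPT in Tdp1-knockout DT40 cells stably expressing hTDP1, seeded 400/well; qHTS titration format.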
TDP1 cell noCPT: qHTS for Inhibitors of human tyrosyl-DNA phosphodiesterase 1 (TDP1): qHTS in cells in absence of CPT; DT40 Tdp1-/- hTDP1 cells, no CPT, ATP luminescence, 48 h; AID 686978, 2013; hit rate 15% among 420,000; Potency, µM (doses to about 46.2 µM), most hits filed as inhibitors; further: nearly all actives have a fitted effect of over 55% in size
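Chicken DT40 Tdp1-/- cells stably complemented with human TDP1 were seeded at 400 cells/well with DMSO in place of 20 nM camptothecin. After compound pinning, cells grew at least 48 hr at 37 °C; viability read by CellTiter-Glo luminescence.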
Large screens that a line does not name were inactive. Unless noted, the call rests on the fitted dose curve; in most records, active means well fitted curve in the direction sought with a large enough effect; inconclusive means small, poorly fitted or top-dose-only effect, or another doubt; inactive means no such curve, though single readings can be large; an effect the other way counts as inactive or inconclusive.

CCOC(=O)N1CCN(C(=O)c2cccc(NS(=O)(=O)c3ccc(F)c(F)c3)c2)CC1	none
COc1ccc2[nH]c3c(N4CCC(O)(c5cccc(C(F)(F)F)c5)CC4)ncnc3c2c1	HT1080 IDH1KD tx 21µM, HT1080-NT tox inconclusive, TDP1 cell CPT 21µM, TDP1 cell noCPT 21µM
Clc1ccccc1-c1noc(-c2ccc(Br)cc2)n1	none (no result: HT1080 IDH1KD tx, HT1080-NT tox, IL1B secr inh, TDP1 cell CPT, TDP1 cell noCPT)
C=CCOC(=O)C1=C[C@@H](c2cn(C(C)=O)c3ccccc23)C[C@@H](OCc2ccc(CO)cc2)O1	12-LOX inh inconclusive, TDP1 cell CPT inconclusive, TDP1 cell noCPT inconclusive
CC(=O)n1cc([C@@H]2C=C(C(=O)NCc3ccccc3)O[C@H](OCc3ccc(CO)cc3)C2)c2ccccc21	IL1B secr inh inconclusive, TDP1 cell CPT 7.3µM, TDP1 cell noCPT 9.2µM
COc1ccc(N2CCN(C(=O)c3cccc(NS(=O)(=O)c4cccc(F)c4)c3)CC2)cc1	none
COc1cccc(NC(=O)Cc2ccc(NC(=O)N3CCCCc4ccccc43)cc2)c1	TDP1 cell CPT inconclusive, TDP1 cell noCPT inconclusive (no result: HT1080 IDH1KD tx, HT1080-NT tox, IL1B secr inh)
O=C(NCc1ccc2c(c1)CCN2C(=O)c1ccc(F)cc1)c1ccco1	12-LOX inh inconclusive, TDP1 cell CPT 21µM, TDP1 cell noCPT inconclusive (no result: HT1080 IDH1KD tx, HT1080-NT tox, IL1B secr inh)
COc1ccc2oc(C(=O)Nc3nc(-c4ccccn4)cs3)c(C)c2c1	HT1080 IDH1KD tx inconclusive, TDP1 cell CPT 5.8µM, TDP1 cell noCPT 5.8µM
CN(C)Cc1nnc(-c2ccc(Br)o2)o1	none (no result: HT1080 IDH1KD tx, HT1080-NT tox, IL1B secr inh, TDP1 cell CPT, TDP1 cell noCPT)
COc1ccccc1CNc1cc(-c2cccnc2)ncn1	12-LOX inh inconclusive, TDP1 cell CPT inconclusive (no result: HT1080 IDH1KD tx, HT1080-NT tox, IL1B secr inh)
O=C(Nc1ccc(Cl)c(C(F)(F)F)c1)c1ccncc1	TDP1 cell CPT inconclusive, TDP1 cell noCPT 14.6µM
N#CCCN1CCN(CCC#N)C1=S	none
Cc1ccc(NC(=O)N2CCCC(c3noc(COc4ccccc4)n3)C2)cc1C (stereo unspecified)	none (no result: HT1080 IDH1KD tx, HT1080-NT tox, IL1B secr inh, TDP1 cell CPT, TDP1 cell noCPT)
CCC(=O)NC(c1cccs1)c1cc([N+](=O)[O-])c2cccnc2c1O (stereo unspecified)	HT1080 IDH1KD tx 13µM, 12-LOX inh 3.5µM, HT1080-NT tox inconclusive, TDP1 cell CPT 21µM, TDP1 cell noCPT inconclusive
COc1ccccc1N1C(=O)C=C(Sc2nc(C)cc(C)n2)C1=O	12-LOX inh 10µM, TDP1 cell CPT 1.2µM, TDP1 cell noCPT 2.3µM
O=C(CC1COCCN1C(=O)CCn1ccccc1=O)N1CCCCCC1 (stereo unspecified)	none (no result: HT1080 IDH1KD tx, HT1080-NT tox, IL1B secr inh, TDP1 cell CPT, TDP1 cell noCPT)
COCCCN=C1NN=C(c2cc(C)n(-c3ccccc3)c2C)CS1	TDP1 cell CPT inconclusive, TDP1 cell noCPT 16µM
CCCc1nc2ccccc2n2c(-c3ccc(C)cc3)c3c(=O)n(C)c(=O)n(C)c3c12	12-LOX inh inconclusive, TDP1 cell CPT 23µM, TDP1 cell noCPT 26µM (no result: HT1080 IDH1KD tx, HT1080-NT tox, IL1B secr inh)
CC1(C)CC(N2CCCCC2)=CC(=[N+]2CCCCC2)C1	HT1080 IDH1KD tx inconclusive, 12-LOX inh inconclusive, HT1080-NT tox 4.1µM, IL1B secr inh -70, TDP1 cell CPT 0.15µM, TDP1 cell noCPT 0.18µM
CC(=O)N[C@H]1C[C@@H](c2nc(-c3ccccc3)no2)N(C)C1	none (no result: HT1080 IDH1KD tx, HT1080-NT tox, IL1B secr inh, TDP1 cell CPT, TDP1 cell noCPT)
CCCc1nc2ccccc2n2c(-c3cccc(C)c3)c3c(=O)n(C)c(=O)n(C)c3c12	12-LOX inh inconclusive, TDP1 cell CPT inconclusive, TDP1 cell noCPT 8.2µM (no result: HT1080 IDH1KD tx, HT1080-NT tox, IL1B secr inh)
Nc1ccc(Nc2ccccc2N)cc1	HT1080 IDH1KD tx inconclusive, 12-LOX inh inconclusive, HT1080-NT tox inconclusive, TDP1 cell CPT 5.17µM, TDP1 cell noCPT 10.3µM
CNc1nccc(N2CCC(CC(=O)NCCCN(C)C)CC2)n1	none (no result: HT1080 IDH1KD tx, HT1080-NT tox, IL1B secr inh, TDP1 cell CPT, TDP1 cell noCPT)
O=C(Cc1cccs1)N/N=C\c1ccc([N+](=O)[O-])s1	HT1080-NT tox inconclusive, TDP1 cell CPT 8.2µM, TDP1 cell noCPT 20.6µM
CC(C)N1CCc2c(sc(NC(=S)NC(=O)c3ccccc3)c2C#N)C1	12-LOX inh inconclusive, TDP1 cell noCPT inconclusive
